{
  "source": "PubChem BioAssay (NCI)",
  "note": "This is part of a sample that, as a whole, favours compounds with a hit. Of some 83,000 tested, about 20% had one in any assay.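 Negative percent growth values reflect cell death: -40 means 40% of the cells present at the start died, and -100 means all died.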 Calls of active or inactive are those of the source. Rule for the calls: active = growth percent below 10; inactive = the rest.",
  "data": [
    {"system": "EKVX NSCLC", "assay": "NCI-60 one-dose screen, 48 h (100 = growth as untreated, 0 = no growth, -100 = all killed)", "details": "10 µM unless noted", "values": [
      {"smiles": "O=C(NCCCN1CCOCC1)c1cccc(N2C(=O)/C(=C/c3ccc(F)cc3)SC2=S)c1", "growth": "88.5% (inactive)"},
      {"smiles": "CC(C)NC1CCC(Nc2ccnc3cc(Cl)ccc23)CC1", "note": "(stereo not drawn)", "growth": "97.1% (inactive)"},
      {"smiles": "Fc1ccc(-c2nn(-c3ccccc3)cc2-c2nc3ccccc3o2)cc1", "growth": "84% (inactive)"},
      {"smiles": "COc1ccc(C/C(C)=C(/c2ccc(OCCN3CCCCC3)cc2)c2ccc(OC(=O)NCc3ccccc3)cc2)cc1", "growth": "-78.4% (active)"},
      {"smiles": "Cn1cc(-c2nonc2-c2c[nH]c3ccc(Br)cc23)c2cc(Br)ccc21", "growth": "33.5% (inactive)"},
      {"smiles": "Cn1c(=O)c2c(nc(NC3=NS(=O)(=O)c4ccccc43)n2CC(=O)N2CCc3ccccc32)n(C)c1=O", "growth": "102% (inactive)"},
      {"smiles": "Clc1ccc(Nc2nnc(COc3ccccc3)c3ccccc23)cc1", "growth": "6.53% (active)"},
      {"smiles": "O=[N+]([O-])c1ccc(S(=O)(=O)N2CCN(C3=NS(=O)(=O)c4ccccc4N3c3ccccc3)CC2)cc1", "growth": "102% (inactive)"},
      {"smiles": "CCNC(=O)c1[nH]cc(-c2ccccc2)c1-c1cc(OC)c2c(c1OC)OCO2", "growth": "96.9% (inactive)"},
      {"smiles": "COCCn1c(-c2csc(-c3cn(C)c4ccc(OC)cc34)n2)cc2cccnc21", "growth": "58.5% (inactive)"},
      {"smiles": "S=C(Nc1ccc(-c2nc(N3CCOCC3)c3cccn3n2)cc1)Nc1cccnc1", "growth": "46.7% (inactive)"},
      {"smiles": "COc1cc(CNC(=O)CCCC/C=C/C(C)C)ccc1OCc1nnc(Nc2ccc([N+](=O)[O-])cc2)o1", "growth": "74.7% (inactive)"},
      {"smiles": "N#CC1=C(c2ccc(Cl)cc2)Nc2c(c(-c3ccc(Cl)cc3)nn2-c2ccccc2)C12C(=O)Nc1ccc(Cl)cc12", "note": "(stereo not drawn)", "growth": "38.8% (inactive)"},
      {"smiles": "CCOC(=O)/C=C1\\S/C(=N\\Nc2cc(=O)[nH]c3ccc(Cl)cc23)N(c2ccccc2)C1=O", "growth": "100% (inactive)"},
      {"smiles": "COc1cccc(NC(=O)Cn2cc(CN3CCN(c4ccnc5cc(Cl)ccc45)CC3)nn2)c1", "growth": "76.7% (inactive)"},
      {"smiles": "COc1cc(N2C(=O)[C@H](O)C2c2ccc(SC)cc2)cc(OC)c1OC", "note": "(stereo partly drawn)", "growth": "36.7% (inactive)"},
      {"smiles": "CSc1nnc(-c2cnn3c2NC(c2ccccc2)C3)n1-c1ccc(C(F)(F)F)cc1", "note": "(stereo not drawn)", "growth": "56% (inactive)"},
      {"smiles": "N=C(N)c1ccc(-c2ccc(-c3ccc(F)cc3)o2)o1", "growth": "47.5% (inactive)"},
      {"smiles": "CC1=NN(c2nc(SCC(=O)Nc3nc4ccc(C)cc4s3)nc(-c3ccccc3)c2C#N)C(=O)C1", "growth": "106% (inactive)"},
      {"smiles": "C/C(Nc1ccc(Cl)c(Cl)c1)=C1\\CCOC1=O", "growth": "77.4% (inactive)"},
      {"smiles": "N#Cc1cccc(-c2c(-c3ccc4ccccc4c3)oc3ccccc3c2=O)c1", "growth": "52.7% (inactive)"},
      {"smiles": "CC(C)N1CCN(Cc2ccc3c(NNC(=O)c4ccccc4)nc4cc(F)ccc4n23)CC1", "growth": "18.1% (inactive)"},
      {"smiles": "O=S(=O)(NCCCNc1nccc(-c2c(-c3ccc(F)c(O)c3)nc3occn23)n1)c1ccccc1", "growth": "101% (inactive)"},
      {"smiles": "O=C1NCCC12CCN(c1c(Cl)cncc1-c1ccc(O)cc1)CC2", "growth": "86.4% (inactive)"},
      {"smiles": "Cc1cccnc1NC(=S)Nc1ncccc1C", "growth": "95.6% (inactive)"},
      {"smiles": "COc1ccc2c3c([nH]c2c1)C(=O)c1nc(C)ccc1C3=O", "growth": "53.6% (inactive)"},
      {"smiles": "CC1Cc2c(Cl)ncnc2N(C)c2ccc(F)cc21", "note": "(stereo not drawn)", "growth": "87.6% (inactive)"},
      {"smiles": "O=C1c2cc(Cl)ccc2S(=O)(=O)c2c(NCCCNCCO)nc3ccccc3c21", "growth": "33.2% (inactive)"},
      {"smiles": "O=C(c1ccc(Cl)cc1)N1CCN(c2ccnc3cc(Cl)ccc23)CC1", "growth": "96.4% (inactive)"},
      {"smiles": "Cc1nnc(NC(=O)c2nc(S(=O)(=O)Cc3ccc(F)cc3)ncc2Cl)s1", "growth": "90.5% (inactive)"},
      {"smiles": "COc1ccc2[nH]cc(-c3nc(-c4cn(C)c5c(Cl)nccc45)cs3)c2c1", "growth": "73.7% (inactive)"},
      {"smiles": "COc1ccc(/C(C)=C(/c2ccc(OCCCN(C)C)cc2)c2ccc(OC(=O)Cc3ccccc3)cc2)cc1", "growth": "65.8% (inactive)"},
      {"smiles": "CCOc1nc(-c2ccccc2)cc2c(O)c(C(=O)NN)[nH]c(=O)c12", "growth": "108% (inactive)"},
      {"smiles": "Cn1c(=O)c2[nH]c(N/N=C/c3ccccc3Br)nc2n(C)c1=O", "growth": "128% (inactive)"},
      {"smiles": "Clc1ccc(Sc2cnc(-c3ccccc3)o2)cc1", "growth": "98.5% (inactive)"},
      {"smiles": "O=C(Nc1nn(-c2ccc(Cl)cc2Cl)nc1-c1ccccc1)c1ccccc1", "growth": "113% (inactive)"},
      {"smiles": "Cc1ccc(/C=N/Nc2nc(Nc3ccccc3)nc(-n3nc(C)cc3C)n2)cc1", "growth": "27.3% (inactive)"},
      {"smiles": "O=C(Nc1cc(Cl)ccc1O)c1ccc(Nc2ccnc(C(F)(F)F)c2)cc1", "growth": "71.2% (inactive)"},
      {"smiles": "CC(C)(C)c1cc(-c2nc3ccc(N4CCN(S(C)(=O)=O)CC4)cc3[nH]2)cc(C(C)(C)C)c1O", "growth": "101% (inactive)"}
    ]},
    {"system": "SN12C renal", "assay": "NCI-60 one-dose screen, 48 h (100 = growth as untreated, 0 = no growth, -100 = all killed)", "details": "10 µM unless noted", "values": [
      {"smiles": "O=C(NCCCN1CCOCC1)c1cccc(N2C(=O)/C(=C/c3ccc(F)cc3)SC2=S)c1", "growth": "93.6% (inactive)"},
      {"smiles": "CC(C)NC1CCC(Nc2ccnc3cc(Cl)ccc23)CC1", "note": "(stereo not drawn)", "growth": "102% (inactive)"},
      {"smiles": "Fc1ccc(-c2nn(-c3ccccc3)cc2-c2nc3ccccc3o2)cc1", "growth": "60.1% (inactive)"},
      {"smiles": "COc1ccc(C/C(C)=C(/c2ccc(OCCN3CCCCC3)cc2)c2ccc(OC(=O)NCc3ccccc3)cc2)cc1", "growth": "-88% (active)"},
      {"smiles": "Cn1cc(-c2nonc2-c2c[nH]c3ccc(Br)cc23)c2cc(Br)ccc21", "growth": "66.9% (inactive)"},
      {"smiles": "Cn1c(=O)c2c(nc(NC3=NS(=O)(=O)c4ccccc43)n2CC(=O)N2CCc3ccccc32)n(C)c1=O", "growth": "96.9% (inactive)"},
      {"smiles": "Clc1ccc(Nc2nnc(COc3ccccc3)c3ccccc23)cc1", "growth": "17% (inactive)"},
      {"smiles": "O=[N+]([O-])c1ccc(S(=O)(=O)N2CCN(C3=NS(=O)(=O)c4ccccc4N3c3ccccc3)CC2)cc1", "growth": "114% (inactive)"},
      {"smiles": "CCNC(=O)c1[nH]cc(-c2ccccc2)c1-c1cc(OC)c2c(c1OC)OCO2", "growth": "98.7% (inactive)"},
      {"smiles": "COCCn1c(-c2csc(-c3cn(C)c4ccc(OC)cc34)n2)cc2cccnc21", "growth": "80.2% (inactive)"},
      {"smiles": "S=C(Nc1ccc(-c2nc(N3CCOCC3)c3cccn3n2)cc1)Nc1cccnc1", "growth": "28.8% (inactive)"},
      {"smiles": "COc1cc(CNC(=O)CCCC/C=C/C(C)C)ccc1OCc1nnc(Nc2ccc([N+](=O)[O-])cc2)o1", "growth": "49% (inactive)"},
      {"smiles": "N#CC1=C(c2ccc(Cl)cc2)Nc2c(c(-c3ccc(Cl)cc3)nn2-c2ccccc2)C12C(=O)Nc1ccc(Cl)cc12", "note": "(stereo not drawn)", "growth": "56.5% (inactive)"},
      {"smiles": "CCOC(=O)/C=C1\\S/C(=N\\Nc2cc(=O)[nH]c3ccc(Cl)cc23)N(c2ccccc2)C1=O", "growth": "93.1% (inactive)"},
      {"smiles": "COc1cccc(NC(=O)Cn2cc(CN3CCN(c4ccnc5cc(Cl)ccc45)CC3)nn2)c1", "growth": "92.1% (inactive)"},
      {"smiles": "COc1cc(N2C(=O)[C@H](O)C2c2ccc(SC)cc2)cc(OC)c1OC", "note": "(stereo partly drawn)", "growth": "28.7% (inactive)"},
      {"smiles": "CSc1nnc(-c2cnn3c2NC(c2ccccc2)C3)n1-c1ccc(C(F)(F)F)cc1", "note": "(stereo not drawn)", "growth": "78.5% (inactive)"},
      {"smiles": "N=C(N)c1ccc(-c2ccc(-c3ccc(F)cc3)o2)o1", "growth": "37.4% (inactive)"},
      {"smiles": "CC1=NN(c2nc(SCC(=O)Nc3nc4ccc(C)cc4s3)nc(-c3ccccc3)c2C#N)C(=O)C1", "growth": "95.6% (inactive)"},
      {"smiles": "C/C(Nc1ccc(Cl)c(Cl)c1)=C1\\CCOC1=O", "growth": "88.9% (inactive)"},
      {"smiles": "N#Cc1cccc(-c2c(-c3ccc4ccccc4c3)oc3ccccc3c2=O)c1", "growth": "68.3% (inactive)"},
      {"smiles": "CC(C)N1CCN(Cc2ccc3c(NNC(=O)c4ccccc4)nc4cc(F)ccc4n23)CC1", "growth": "17.3% (inactive)"},
      {"smiles": "O=S(=O)(NCCCNc1nccc(-c2c(-c3ccc(F)c(O)c3)nc3occn23)n1)c1ccccc1", "growth": "79.1% (inactive)"},
      {"smiles": "O=C1NCCC12CCN(c1c(Cl)cncc1-c1ccc(O)cc1)CC2", "growth": "99.6% (inactive)"},
      {"smiles": "Cc1cccnc1NC(=S)Nc1ncccc1C", "growth": "98.4% (inactive)"},
      {"smiles": "COc1ccc2c3c([nH]c2c1)C(=O)c1nc(C)ccc1C3=O", "growth": "38.4% (inactive)"},
      {"smiles": "CC1Cc2c(Cl)ncnc2N(C)c2ccc(F)cc21", "note": "(stereo not drawn)", "growth": "106% (inactive)"},
      {"smiles": "O=C1c2cc(Cl)ccc2S(=O)(=O)c2c(NCCCNCCO)nc3ccccc3c21", "growth": "-46% (active)"},
      {"smiles": "O=C(c1ccc(Cl)cc1)N1CCN(c2ccnc3cc(Cl)ccc23)CC1", "growth": "91.2% (inactive)"},
      {"smiles": "Cc1nnc(NC(=O)c2nc(S(=O)(=O)Cc3ccc(F)cc3)ncc2Cl)s1", "growth": "64.7% (inactive)"},
      {"smiles": "COc1ccc2[nH]cc(-c3nc(-c4cn(C)c5c(Cl)nccc45)cs3)c2c1", "growth": "62.5% (inactive)"},
      {"smiles": "COc1ccc(/C(C)=C(/c2ccc(OCCCN(C)C)cc2)c2ccc(OC(=O)Cc3ccccc3)cc2)cc1", "growth": "82.4% (inactive)"},
      {"smiles": "CCOc1nc(-c2ccccc2)cc2c(O)c(C(=O)NN)[nH]c(=O)c12", "growth": "109% (inactive)"},
      {"smiles": "Cn1c(=O)c2[nH]c(N/N=C/c3ccccc3Br)nc2n(C)c1=O", "growth": "104% (inactive)"},
      {"smiles": "Clc1ccc(Sc2cnc(-c3ccccc3)o2)cc1", "growth": "101% (inactive)"},
      {"smiles": "O=C(Nc1nn(-c2ccc(Cl)cc2Cl)nc1-c1ccccc1)c1ccccc1", "growth": "98.9% (inactive)"},
      {"smiles": "Cc1ccc(/C=N/Nc2nc(Nc3ccccc3)nc(-n3nc(C)cc3C)n2)cc1", "growth": "48.9% (inactive)"},
      {"smiles": "O=C(Nc1cc(Cl)ccc1O)c1ccc(Nc2ccnc(C(F)(F)F)c2)cc1", "growth": "35.6% (inactive)"},
      {"smiles": "CC(C)(C)c1cc(-c2nc3ccc(N4CCN(S(C)(=O)=O)CC4)cc3[nH]2)cc(C(C)(C)C)c1O", "growth": "97.7% (inactive)"}
    ]}
  ]
}
